HP1b binding inh: inhibitors of HP1-beta chromodomain binding to methylated histone tails; P83916; AlphaScreen HP1-beta / biotin-H3K9me3 peptide binding; Potency, µM (titrated, usually from 114 µM), without a hit: top-dose activity change, negative = inhibition, usual class: inhibitors; actives 0.56% (n = 390,000); AID 540317; also: nearly all actives have a fitted effect of over 70% in size
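Compound inhibition of the preformed complex between 50 nM HP1-beta and 50 nM biotinylated H3K9me3 peptide was read by AlphaScreen. Buffer was PBS pH 7.4 with 0.01% Tween-20. Incubations ran 30 min at room temperature, with 10 ug/mL donor/acceptor beads.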
L3MBTL1 block: inhibitors of human L3MBTL1. Q9Y468. AlphaScreen L3MBTL1–H3K9me1 peptide binding. Potency, µM (top dose mostly 57.1 µM), for the others: top-dose activity, negative = inhibition, actives largely listed as inhibitors. actives 0.66% (n = 230,000). AID 485360; also: % is scaled to controls: 0 for no effect and ±100 for the full control effect; nearly all actives have a fitted effect of over 60% in size
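First, the protein-peptide complex forms for 30 min at room temperature (L3MBTL1 50 nM, biotinylated H3K9me1 peptide 75 nM). Next, compounds are pin-transferred and incubated 30 min. Finally, AlphaScreen beads are added and read after 30 min.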
G9a inh: blocks human histone lysine methyltransferase G9a; Q96KQ7; G9a H3K9 monomethylation, AlphaScreen, 2 h; Potency, µM (titrated, usually from 102 µM), for the others: at the top dose activity, negative = inhibition, most hits filed as inhibitors; actives 8.8% (n = 350,000); AID 504332; also: % is scaled to controls: 0 for no effect and ±100 for the full control effect; nearly all actives have a fitted effect of over 75% in size
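Chemiluminescent proximity detection of H3K9 monomethylation, read after 10 min bead incubation in the dark. Reaction: 20 nM G9a, 500 nM biotin-H3K9 peptide, 20 uM SAM cofactor, 2 h, room temperature, following 15 min enzyme-compound preincubation.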
BAZ2B block: blocks human BAZ2B. Q9UIF8. actives 4.4% (n = 360,000). AlphaScreen BAZ2B-H3K14Ac peptide displacement. Potency, µM (top dose mostly 114 µM), without a hit: at the highest dose activity change, negative = inhibition, hits mostly inhibitors; also: % is scaled to controls: 0 for no effect and ±100 for the full control effect; nearly all actives have a fitted effect of over 60% in size
Target sequence (Q9UIF8 whole entry, looked up): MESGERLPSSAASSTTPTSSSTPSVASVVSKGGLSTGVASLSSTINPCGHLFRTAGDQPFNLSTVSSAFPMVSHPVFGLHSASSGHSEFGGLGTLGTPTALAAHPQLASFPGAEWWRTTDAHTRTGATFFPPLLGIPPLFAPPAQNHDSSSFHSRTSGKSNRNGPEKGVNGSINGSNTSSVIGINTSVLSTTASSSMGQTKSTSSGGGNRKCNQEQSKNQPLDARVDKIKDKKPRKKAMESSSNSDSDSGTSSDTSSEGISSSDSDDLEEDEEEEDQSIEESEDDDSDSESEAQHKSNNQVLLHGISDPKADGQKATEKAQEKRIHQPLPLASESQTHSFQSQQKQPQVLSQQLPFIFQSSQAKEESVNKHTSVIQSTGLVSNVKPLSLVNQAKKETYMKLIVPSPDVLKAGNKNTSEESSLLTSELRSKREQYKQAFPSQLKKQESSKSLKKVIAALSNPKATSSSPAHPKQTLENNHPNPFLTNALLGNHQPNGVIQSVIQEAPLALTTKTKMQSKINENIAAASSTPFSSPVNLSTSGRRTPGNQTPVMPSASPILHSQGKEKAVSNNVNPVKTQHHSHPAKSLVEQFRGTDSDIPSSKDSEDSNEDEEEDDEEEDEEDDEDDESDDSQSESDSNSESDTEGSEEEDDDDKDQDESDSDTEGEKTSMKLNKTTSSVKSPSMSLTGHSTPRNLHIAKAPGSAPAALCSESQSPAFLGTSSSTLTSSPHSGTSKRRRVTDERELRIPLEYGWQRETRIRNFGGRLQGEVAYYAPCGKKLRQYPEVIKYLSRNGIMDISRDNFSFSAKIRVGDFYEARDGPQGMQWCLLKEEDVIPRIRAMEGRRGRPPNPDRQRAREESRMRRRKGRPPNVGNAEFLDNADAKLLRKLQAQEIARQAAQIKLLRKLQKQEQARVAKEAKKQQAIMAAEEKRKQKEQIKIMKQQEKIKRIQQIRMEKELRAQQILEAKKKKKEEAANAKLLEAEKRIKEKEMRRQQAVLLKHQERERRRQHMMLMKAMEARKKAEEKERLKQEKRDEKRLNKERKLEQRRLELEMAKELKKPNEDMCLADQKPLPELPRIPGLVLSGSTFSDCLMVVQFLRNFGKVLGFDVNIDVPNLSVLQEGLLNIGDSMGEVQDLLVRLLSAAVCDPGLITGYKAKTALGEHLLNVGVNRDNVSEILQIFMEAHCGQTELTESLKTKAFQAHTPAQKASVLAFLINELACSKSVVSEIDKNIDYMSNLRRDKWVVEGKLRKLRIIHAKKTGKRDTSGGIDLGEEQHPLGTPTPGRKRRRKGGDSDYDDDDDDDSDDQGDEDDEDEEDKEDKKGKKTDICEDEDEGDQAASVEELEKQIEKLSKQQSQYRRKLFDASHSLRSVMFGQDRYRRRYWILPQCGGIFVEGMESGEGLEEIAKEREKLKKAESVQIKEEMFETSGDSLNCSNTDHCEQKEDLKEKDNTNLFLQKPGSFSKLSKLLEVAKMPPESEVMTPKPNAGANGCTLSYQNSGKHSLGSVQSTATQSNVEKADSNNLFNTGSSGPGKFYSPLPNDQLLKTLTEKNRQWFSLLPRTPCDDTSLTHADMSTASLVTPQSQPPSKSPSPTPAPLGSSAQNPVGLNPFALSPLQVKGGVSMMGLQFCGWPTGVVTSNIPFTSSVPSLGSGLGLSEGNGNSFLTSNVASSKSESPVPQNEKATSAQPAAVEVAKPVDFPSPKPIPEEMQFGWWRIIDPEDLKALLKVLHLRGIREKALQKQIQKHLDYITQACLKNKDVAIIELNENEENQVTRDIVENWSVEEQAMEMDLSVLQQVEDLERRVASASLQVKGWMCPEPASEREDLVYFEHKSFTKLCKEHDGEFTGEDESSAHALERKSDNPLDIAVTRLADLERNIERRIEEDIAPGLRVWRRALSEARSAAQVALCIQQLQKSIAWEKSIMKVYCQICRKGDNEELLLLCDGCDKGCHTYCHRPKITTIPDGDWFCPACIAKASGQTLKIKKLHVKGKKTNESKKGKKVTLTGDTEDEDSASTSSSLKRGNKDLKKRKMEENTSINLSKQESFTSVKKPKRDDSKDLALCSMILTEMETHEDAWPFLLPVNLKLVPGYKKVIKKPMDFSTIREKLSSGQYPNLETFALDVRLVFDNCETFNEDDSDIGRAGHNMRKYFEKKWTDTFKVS
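Inhibition is scored as reduced AlphaScreen emission. The BAZ2B/b-H3(5-23)K14Ac complex (50 nM each) in PBS pH 7.4, 0.01% Tween-20 meets compound (up to 110 uM) for 30 min at RT before bead addition.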
JMJD2A Tudor inh: inhibitors of human JMJD2A Tudor domain; O75164; AlphaScreen JMJD2A-Tudor / H3K4me3 peptide binding; Potency, µM (titrated, usually from 114 µM), for inactives: at the top dose activity change, negative = inhibition, most hits filed as inhibitors; actives 4.4% (n = 390,000); AID 504339; also: % is scaled to controls: 0 for no effect and ±100 for the full control effect; nearly all actives have a fitted effect of over 50% in size
* hit, by the source's call; ? = inconclusive; · = not tested or not shown; [ ] = dose if it differs, or a comment. An excerpt weighted towards active compounds, which were near 11% of everything screened. Calls follow the shape of the dose curve; as a rule, active = well fitted inhibition curve with a large enough effect; inconclusive = small, poorly fitted or top-dose-only effect; inactive = no such curve, though single readings can be large or run the other way. Potency is read from the fitted curve at half-maximal effect.

SMILES	HP1b binding inh	L3MBTL1 block	G9a inh	BAZ2B block	JMJD2A Tudor inh
CCOc1ccc(NC(=O)CN2CCN(CC(=O)Nc3ccc(C(=O)OC)cc3)CC2)cc1	26%	3%	32µM*	9%	0%
O=C(CCCCn1c(=S)[nH]c2ccsc2c1=O)NCc1ccco1	-15%	-5%	22µM*	-32%	25µM*
O=C1CCCCCN1Cc1nnc(SCc2nc3ccccc3s2)n1-c1ccccn1	38%	-1%	50µM*	-22%	-22%
C[C@@H]1CCN(C(=O)[C@H](CCCNC(=N)N)NS(=O)(=O)c2cccc3c2NC[C@H](C)C3)[C@@H](C(=O)O)C1	·	·	30%[59 µM]	·	·
Cc1c(/C(O)=C2\C(=O)C(=O)N(CCN(C)C)C2c2cccs2)cnn1-c1ccccc1 (stereo not drawn)	9%	-3%	20µM*	-24%	-7%[11.4 µM]
O=C(Oc1ccc(Cl)c2cccnc12)N1CCCCC1	19%	9%	-8%[59 µM]	-3%	-16%
COc1cccc(-c2sc3ccc(OC)cc3c2-c2ccc(OCCN(C)C)cc2)c1	?	-13%	·	·	28µM*
CCOC(=O)c1sc(=S)sc1SCc1cccc(C(F)(F)F)c1	-16%	·	32µM*	-35%	-28%
C=CCn1c(SCC(=O)Nc2nc(C)cs2)nnc1C(C)NC(=O)c1ccccc1Cl (stereo not drawn)	19%	-3%	?	-6%	89µM*
COc1ccccc1/C=C/C(=O)c1cc(Br)ccc1OC(=O)c1ccco1	-30%	·	·	·	56µM*
COc1cccc(NC(=O)CCC2CCN(C(=O)c3cncs3)CC2)c1	30%	·	40µM*	2%	-5%
O=C(CN1C(=O)C2C3c4ccccc4C(c4ccccc43)C2C1=O)Nc1ccccc1C(=O)O (stereo not drawn)	25%	36%	0%[59 µM]	4%	-12%
N[C@H](CC(=O)O)C(=O)O	·	·	37%[59 µM]	·	·
CCOC(=O)C1CCN(c2c(C(=O)c3ccccc3)cnc3ccc(Cl)cc23)CC1	28%	·	?	-38%	-31%
COC(=O)c1cccc(/C=N/NC(N)=S)c1O	34%	?	-1%	4.5µM*	?
Cc1nc(NC(=O)C2CCCC2)sc1Cc1ccc2c(c1)OCO2	13%	-15%	?	50µM*	?
COc1ccc(NC(=O)CSc2c(C(C)C)cnc3c2c(=O)n(C)c(=O)n3C)c(OC)c1	26%[57 µM]	·	-44%[59 µM]	0%	-5%
Cc1ccc(NC(=O)Cn2c(=O)n(Cc3ccco3)c(=O)c3oc4ccccc4c32)cc1C	40%	·	2%[59 µM]	-15%	-4%
CCOc1cc(/C=C(/NC(C)=O)C(=O)O)cc(Cl)c1OCc1cccc(Br)c1	3%[57 µM]	1%	-10%[12.7 µM]	50µM*	?
COc1ccc(-c2cc(=O)[nH][nH]2)cc1OC	28%	·	?	-26%	-13%
CCOc1ccccc1Nc1nc(-c2cccc(Cl)c2)c2c(n1)-c1ccccc1OC2	-33%	·	25µM*	?	56µM*
Cc1ccc(NC(=O)Cn2nc(C(F)(F)F)c3c2CCC3)cc1C	41%	·	8%[59 µM]	0%	4%
O=C(NNC(=O)C12CC3CC(CC(C3)C1)C2)c1cnccn1	33%	22%	3.2µM*	-3%	-1%
CCN1CCCC1CN(Cc1cc2ccc(C)cc2[nH]c1=O)C(=S)Nc1ccc(OC)cc1OC (stereo not drawn)	10%	-6%	-14%	-29%	-26%
COc1cc(C)c(CN2CCSCC2)cc1C	-3%	-7%[2.29 µM]	-31%[0.501 µM]	?	32µM*
SMILES	HP1b binding inh	L3MBTL1 block	G9a inh	BAZ2B block	JMJD2A Tudor inh
NC(=S)c1ccc[n+]([C@@H]2O[C@@H](COP(=O)([O-])OP(=O)(O)OC[C@H]3O[C@@H](n4cnc5c(N)ncnc54)[C@H](OP(=O)(O)O)[C@@H]3O)C(O)C2O)c1 (stereo partly drawn)	·	·	7.9µM*	·	·
O=C(CSc1nnc(-c2ccc(O)cc2)o1)Nc1ccccc1Br	1%	·	18%	2%	-7%
CCN(CC)c1ccc(C2C(C(N)=O)=C(C)Nc3ncnn32)cc1 (stereo not drawn)	14%[57 µM]	·	5%[59 µM]	-4%	-17%
CCn1c(=O)c(C(=O)NCCc2ccccc2)c(O)c2ccccc21	194%	55%	140%[59 µM]	80%	70%
CN1CCc2c(sc(NC(=O)c3ccc([N+](=O)[O-])o3)c2C(N)=O)C1	-30%	·	35µM*	35µM*	?
CCOC(=O)c1cccc(NC(=S)NCc2ccc(C)cc2)c1	39%	-9%	54%	1%	3%
O=C(NCC(=O)N1CC=C(c2ccccc2)CC1)c1ccc(OC(F)F)cc1	28%	-4%	·	·	-9%
CCOC(=O)/C(C#N)=C/c1ccc(OC)c(OC)c1	28%	·	16%[59 µM]	7%	-6%
CCn1nnc(NC(=O)CSc2ccc(Cl)cc2)n1	-15%	?	71µM*	?	?
Cc1cc(=O)n(CNC(=O)c2ccccc2)c(=S)[nH]1	10%	·	15%[12.7 µM]	2%	56µM*
COc1ccccc1C(=O)Nc1nnc(SCc2cc(=O)n3ccc(C)cc3n2)s1	15%[57 µM]	·	0%[59 µM]	3%	-16%
COc1ccc(N2C(=O)CSC23C(=O)N(CC(=O)NC2CCCCC2)c2ccccc23)cc1 (stereo not drawn)	32%	·	-16%[59 µM]	8%[57.1 µM]	-10%
CN1CCN(CC(=O)Nc2nc3ccccc3s2)CC1	?	0%	35µM*	71µM*	28µM*
Cc1ccc(CN2CCN(CC(=O)NCc3ccccc3Cl)C2=O)cc1	18%	·	10%[59 µM]	5%	-4%
CCOC(=O)c1ccc2c(c1)N(Cc1ccc(F)cc1Cl)C(=O)c1ccccc1S2	42%	·	8%[59 µM]	6%	2%
O=C(Cc1c[nH]c2ccccc12)Nc1ccc(N2CCOCC2)cc1	0%	-19%	22µM*	?	?
CCC(=O)N1CCc2cc(S(=O)(=O)CCC(=O)Nc3cc(Cl)ccc3OC)ccc21	8%	·	13µM*	·	14µM*
CN(C)CC(CCCCC(CN(C)C)C(=O)c1ccccc1)C(=O)c1ccccc1 (stereo not drawn)	22%	-7%	50µM*	-20%	-26%
COc1ccc(C(=O)Nc2ccc(NC(=O)c3cccc(F)c3)cn2)cc1	98%	·	45µM*	?	?
C#CCOCCOCCOCCNc1nc(N2CCN(C(=O)Cn3cc(CCCN=C(N)N)nn3)CC2)nc(N2CCN(C(=O)[C@H](CCCCN)n3cc(CC(C)O)nn3)CC2)n1 (stereo partly drawn)	17%	9%	16%[2.33 µM]	5%	-11%
COc1ccc(Nc2ncc(C(=O)N3CCN(c4cccc(Cl)c4)CC3)c3ccccc23)cc1	5%	·	-33%[59 µM]	-9%	-21%
COc1cc(/C=N/NC(=O)C(N)=O)ccc1OC(=O)c1cccs1	48%	3%	29%	-7%	-12%
CCOC(=O)c1cnc2ccccc2c1Nc1cccc(OC)c1	98%	·	5%[59 µM]	34%	15%
COc1cccc(-c2nc(CS(=O)(=O)CC(=O)Nc3cccc(C(C)=O)c3)c(C)o2)c1	0%	·	14%	?	?
